Compound activity deposited in PubChem BioAssay by The Scripps Research Institute Molecular Screening Center.
The list is not random: actives were taken first. Their share in the collection is about 1.8%.
GSTO1 counter: inhibitors of recombinant GSTO1, primary screen, counter-screen for RBBP9 inhibitor project, biochemical, fluorescence polarization; Glutathione S-transferase omega-1 (Homo sapiens), P78417; activity-based probe fluorescence polarization; inhibition, % at 5.96 µM; actives 1.1% (n = 300,000); AID 1974, 2009;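 active = inhibition above the campaign mean inhibition plus 3 SD, cut at about 35% in these data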;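 also: 0% = GSTO1-1 with DMSO and 100% = wells lacking GSTO1-1 enzyme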
Fam108B inh: mouse Fam108B serine hydrolase inhibitors, primary screen, counter-screen for RBBP9 inhibitor project, biochemical, fluorescence polarization. AID 1947, 2009. actives 0.33% (n = 300,000). inhibition, % at 9.51 µM. recombinant Fam108B, FP-Rh probe fluorescence polarization;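 active = inhibition above the screen mean inhibition plus 3 SD, computed separately per campaign, cut at about 18% in these data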;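 also: inhibitors lower polarization as less probe binds the enzyme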
LYPLA2 inh: LYPLA2 inhibitors, primary screen, counter-screen for PME1 inhibitor project, biochemical, fluorescence polarization, FP-Rh probe ABPP | Acyl-protein thioesterase 2 (Homo sapiens), O95372 | recombinant LYPLA2 | inhibition, % at 5.9 µM | actives 0.38% (n = 320,000);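 active = inhibition above the screen-wide mean plus 3 SD, limit set per campaign, cut at about 26% in these data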;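 also: 0% = LYPLA2 with DMSO and 100% = wells lacking LYPLA2 enzyme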
Target sequence (O95372 whole entry, looked up): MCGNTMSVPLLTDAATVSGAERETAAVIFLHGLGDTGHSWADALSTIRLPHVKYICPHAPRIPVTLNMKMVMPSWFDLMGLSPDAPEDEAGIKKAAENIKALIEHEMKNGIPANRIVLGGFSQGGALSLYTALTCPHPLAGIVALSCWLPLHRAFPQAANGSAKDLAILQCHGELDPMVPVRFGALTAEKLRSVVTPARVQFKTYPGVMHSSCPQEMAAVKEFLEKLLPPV
LYPLA1 inh: LYPLA1 inhibitors, primary screen, counter-screen for PME1 inhibitor project, biochemical, fluorescence polarization, FP-Rh probe ABPP; AID 2174, 2009; recombinant LYPLA1; inhibition, % at 5.9 µM; Acyl-protein thioesterase 1 (Homo sapiens), O75608; actives 0.16% (n = 320,000);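 active = inhibition above the mean of all tested compounds plus 3 SD, set per campaign, cut at about 14% in these data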;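 also: inhibitors block serine hydrolase probe labeling of LYPLA1 so polarization falls; 0% = enzyme with DMSO and 100% = wells lacking LYPLA1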
Target sequence (O75608 whole entry, looked up): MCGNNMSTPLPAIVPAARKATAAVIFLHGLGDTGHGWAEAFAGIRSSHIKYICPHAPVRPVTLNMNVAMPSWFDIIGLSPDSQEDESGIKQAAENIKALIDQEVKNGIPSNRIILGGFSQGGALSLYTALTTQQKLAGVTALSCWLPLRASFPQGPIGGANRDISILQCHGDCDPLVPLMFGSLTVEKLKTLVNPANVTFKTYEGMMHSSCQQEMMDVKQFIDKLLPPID
PAD4 FP inh: human PAD4 inhibitors, primary screen, biochemical, fluorescence polarization, 1536-well format; Protein-arginine deiminase type-4 (Homo sapiens), Q9UM07; recombinant PAD4, RCA probe fluorescence polarization; inhibition, % at 6.36 µM; actives 0.41% (n = 330,000);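 active = percent inhibition above a cutoff equal to the mean of all tested compounds plus 3 SD, cut at about 15% in these data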;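 also: 0% = PAD4 with RCA probe and DMSO and 100% = probe without PAD4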
PME-1 primary: PME-1 inhibitors via competitive probe labeling, primary screen, biochemical, fluorescence polarization, FP-Rh probe, HTS; recombinant PME-1; actives 0.53% (n = 320,000); Protein phosphatase methylesterase 1 (Homo sapiens), Q9Y570; AID 2130, 2009; inhibition, % at 5.9 µM;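 active = inhibition above the campaign mean of all compounds plus 3 SD, cut at about 26% in these data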;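 also: competitive labeling of PME-1 active site by serine hydrolase directed probe; 0% = PME-1 with DMSO and 100% = wells lacking PME-1 enzyme; inhibitors block probe labeling so polarization falls and inhibition rises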
Numbers without * were called inactive; . = no result shown.

SMILES	GSTO1 counter	Fam108B inh	LYPLA2 inh	LYPLA1 inh	PAD4 FP inh	PME-1 primary
CCOC(=O)CN(C(=O)COc1nc(-c2ccccc2)cc(C)c1C#N)c1ccccc1	5	-5	0	1	0	-5
CCOC(=O)N1CCC(N2C(=O)c3ccccc3C2Nc2cc(C)cc(C)c2)CC1 (configuration not stated)	-3	-2	2	2	1	25
CN(CC(=O)Nc1cccc(F)c1)C(=O)CCc1nc2cc(S(=O)(=O)N3CCOCC3)ccc2n1C	-4	2	2	1	4	-3
COC(=O)N1C(=O)[C@](c2ccccc2)(C(C)C)N1C(=O)OC	-5	-4	-4	-1	0	35*
COc1ccc(N=Nc2nc(-c3ccccc3)c(-c3ccccc3)[nH]2)cc1	-19	10	-5	-4	-3	28*
CCN(CC(=O)NCc1ccccc1Cl)CC(=O)Nc1c(F)cccc1F	9	4	-2	-1	-4	-5
Nc1c(O)cccc1C(=O)O	76*	1	10	0	13	0
O=C1CSC(=S)N1/N=C/c1ccc(O)c(O)c1O	67*	14	-10	-9	0	-8
O=C(Oc1ccc(OC(=O)c2ccncc2)cc1)c1ccncc1	35*	4	1	0	-5	0
CCOC(=O)c1c(C)[nH]c(/C(C)=N/O)c1C	-7	3	2	0	4	-3
CC(C)(C)OC(=O)NCCCCC1=CC2=CC(=O)C(C)(OC(=O)c3ccco3)C(=O)C2=CO1 (configuration not stated)	41*	-1	-8	2	-2	2
C=CCOc1c(OC)cc(/C=N/Nc2cccc(C(=O)O)c2)c(Br)c1Br	-3	25*	12	6	-3	46*
Cc1nc2cc(NC(=O)Nc3ccc(Br)cc3)ccc2o1	10	-4	9	-8	-1	-102
CCCN(CCC)S(=O)(=O)c1ccc(Cl)c([N+](=O)[O-])c1	35*	4	0	-2	-4	-5
N#Cc1c(-c2ccccc2)nc(SCC(=O)Nc2ccccc2)[nH]c1=O	-8	0	-1	-4	0	0
CCCCNC(=O)Cn1c(-c2ccc(OC)cc2)noc1=O	2	1	5	-1	2	-1
CCOc1ccccc1N1CCN(C(=O)NCc2ccc(C)cc2)CC1	4	1	0	-4	-5	2
Cc1ccc(S(=O)(=O)N2CCN(C(=O)Cn3c(=O)cnc4ccccc43)CC2)cc1	.	.	5	-1	-2	37*
O=C1CCCC(O)=C1N=Nc1cccc(C(=O)O)c1	11	15	-1	-1	-13	-13
Cc1cc(N/N=C/c2ccc(O)cc2O)c2ccccc2n1	8	-3	1	0	3	0
CCOC(=O)N1CCN(S(=O)(=O)c2c(C)nc3scc(C)n3c2=O)CC1	2	-7	-5	3	-2	-5
O=C(CCl)Nc1ccc(N2CCCCCC2)cc1	95*	3	-2	-1	2	-4
CCOc1ccccc1NC(=O)c1cc(S(=O)(=O)NCc2ccco2)ccc1F	35*	-6	-1	-5	-9	-9
CC(NC(=O)COC(=O)c1ccc([N+](=O)[O-])s1)c1ccccc1 (configuration not stated)	44*	11	3	-3	-10	8
Cc1ccc(NC(=O)Cn2c(=O)c(C)nc3ccccc32)cc1	-1	-2	12	0	-7	-3
CCOC(=O)c1cc(C#N)c(SCC(N)=O)[nH]c1=O	36*	2	1	-9	-4	-2
O=C(c1ccc(N2CCCC2=O)cc1)N1CCN(c2ccccc2Cl)CC1	.	.	10	0	5	2
Cc1ccc(-n2nc(C)c3c2OC(N)=C(C#N)C3c2ccco2)cc1 (configuration not stated)	36*	-3	5	-1	-12	-7
